Source: PubChem BioAssay
Tau fibril ThT – blocks human tau fibril formation measured by thioflavin T. recombinant tau K18 P301L, heparin-induced fibrillization, ThT fluorescence. Potency, µM (top dose mostly 57.4 µM), without a hit: at the highest dose activity, negative = inhibition, actives largely listed as inhibitors. 2.1% of 270,000 active. AID 1460; further: potency means the concentration at half of the fitted maximal effect; nearly all actives have a fitted effect of over 55% in size
Target sequence (P10636 561-689 P618L limits assumed): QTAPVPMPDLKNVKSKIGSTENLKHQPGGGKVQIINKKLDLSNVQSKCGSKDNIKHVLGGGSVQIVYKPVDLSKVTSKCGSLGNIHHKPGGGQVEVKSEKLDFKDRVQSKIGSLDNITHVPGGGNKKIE
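Heparin-induced (20 uM) aggregation of recombinant human K18 P301L tau, 15 uM unlabeled with 0.24 uM labeled, pH 7 acetate buffer, 6 hr at 37 C with compound. Fibrils quantified by 30 uM ThT fluorescence after 1 hr ambient incubation.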
TRb-SRC2 inh – TRbeta-SRC2 interaction inhibition; TRbeta-SRC2 peptide binding, fluorescence polarization; receptor liganded with 1 µM T3; Potency, µM (doses to about 106 µM), without a hit: at the highest dose activity change, negative = inhibition, usual class: inhibitors; AID 1469; 0.065% of 280,000 active; P10828;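 further: potency means the concentration at half of the fitted maximal effect; plate controls were bound peptide for no effect and peptide without receptor for full effect; nearly all actives have a fitted effect of over 50% in size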
Target sequence (P10828 whole entry, looked up): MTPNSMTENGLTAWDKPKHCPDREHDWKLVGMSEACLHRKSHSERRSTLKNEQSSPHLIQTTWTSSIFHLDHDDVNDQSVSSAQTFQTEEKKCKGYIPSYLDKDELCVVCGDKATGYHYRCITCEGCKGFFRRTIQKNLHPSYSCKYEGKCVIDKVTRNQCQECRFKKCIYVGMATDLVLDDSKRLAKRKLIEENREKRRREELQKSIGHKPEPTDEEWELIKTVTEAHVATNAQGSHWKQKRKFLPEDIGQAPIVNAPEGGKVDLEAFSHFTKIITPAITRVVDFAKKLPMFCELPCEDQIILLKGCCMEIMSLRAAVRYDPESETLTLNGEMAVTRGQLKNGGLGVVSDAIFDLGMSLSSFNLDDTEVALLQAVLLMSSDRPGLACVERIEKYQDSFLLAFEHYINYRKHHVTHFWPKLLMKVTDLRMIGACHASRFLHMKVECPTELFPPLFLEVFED
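Assay buffer: 20 mM Tris-HCl, 100 mM NaCl, 10% glycerol, 1 mM EDTA, 0.01% NP-40, 1 mM DTT, 1 uM T3, 5% DMSO; TRb LBD 0.6 uM, Texas Red SRC2 20 nM; FP after 5 hr.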
PNC inhibitor – blocks assembly of the perinucleolar compartment; 3.1% of 140,000 active; PC3M PTB-GFP, PNC prevalence imaging, 16 h; hits give low values; activity change (PNC), negative = inhibition, % at 10 µM;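 active means readout at or below -70, meaning at least 70% loss of cells showing the perinucleolar compartment, a nuclear body marking cancer cells; inconclusive means readout between -30 and a set limit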;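 further: plate controls were DMSO wells for no effect and camptothecin positive control wells for full effect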
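Compounds are pinned in duplicate onto adhered PC3M cells stably expressing GFP-tagged PTB and incubated 16 h at 37 C. Cells are then fixed, nuclei stained with Hoechst, and PNC-positive cells counted.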
Tau fluor counter – counter-screen for tau fibril formation inhibitors; tau K18 P301L (four-repeat tau fragment) Alexa594 fluorescence, heparin fibrillization; AID 1463; 0.93% of 280,000 active; Potency, µM (series often up to 57.7 µM), without a hit: at the highest dose activity change, negative = decrease; further: potency means the concentration at half of the fitted maximal effect; nearly all actives have a fitted effect of over 55% in size
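Human K18 P301L tau (15 uM unlabeled plus 0.24 uM Alexa 594-labeled, final) in 100 mM sodium acetate pH 7 was mixed with compound and 20 uM heparin and incubated 6 hr at 37 C.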
TexasRed fluor – counter-screen for TRb-SRC2 inhibitors: fluorescence interference; TRb/SRC2 Texas Red total fluorescence interference; Potency, µM (top dose mostly 106 µM), inactives show at the highest dose fluorescence change, negative = quenching; 0.29% of 280,000 active; active means well fitted curve in either direction with a large enough effect; inconclusive means small, poorly fitted or top-dose-only effect; further: potency means the concentration at half of the fitted maximal effect
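Flags fluorescent or light-absorbing compounds by total fluorescence, S + 2P, at 555 nm excitation and 632 nm emission. Mixture: 20 nM Texas Red SRC2 peptide, 0.6 uM human TRb LBD, 1 uM T3, 5% DMSO; compound exposure 5 h at ambient temperature.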
Tau FP inhib – inhibitors of human tau fibril formation. P10636. Potency, µM (titrated, usually from 57.7 µM), for inactives: top-dose activity, negative = inhibition, usual class: inhibitors. K18 P301L tau heparin fibrillization, Alexa594 FP, 6 h. 0.39% of 280,000 active. AID 1468; further: potency means the concentration at half of the fitted maximal effect; nearly all actives have a fitted effect of over 55% in size
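Steps: dispense K18 P301L tau (15 uM plus 0.24 uM Alexa 594 tracer, final) in pH 7 sodium acetate; add compound; add heparin (20 uM final); incubate 6 hr, 37 C; add ThT (30 uM final); after 1 hr ambient, read FP.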
An asterisk follows results filed as active; ? = inconclusive; nt = not tested or not shown; [ ] = another dose, or the depositor's remark. A selection: hits, their analogues and other compounds. The true share with any hit is near 4.6%. Unless noted, the call rests on the fitted dose curve; in most records, active means well fitted curve in the direction sought with a large enough effect; inconclusive means small, poorly fitted or top-dose-only effect, or another doubt; inactive means no such curve, though single readings can be large; an effect the other way counts as inactive or inconclusive. Unless noted, on the % scale 0 is the no-effect control and ±100 the full control effect.

SMILES | Tau fibril ThT | TRb-SRC2 inh | PNC inhibitor | Tau fluor counter | TexasRed fluor | Tau FP inhib
O=C(COc1ccc(Cl)cc1)N1CCN(c2ncccn2)CC1 | 3% | -2% | -11 | 7% | 1% | 4%
COc1ccc(CCN=Cc2c(C)[nH]n(-c3ccc([N+](=O)[O-])cc3)c2=O)cc1OC | ? | -3% | nt | -15% | -4% | -15%
Cc1ccccc1-c1nnc(SCC(=O)Nc2ccc3c(c2)OCCO3)n1N | -10% | -7% | -13 | -8% | -2% | -8%
Cc1ccc(C(C[N+](=O)[O-])Sc2ccc(N)cc2)cc1 (stereo not given) | 18µM* | -7% | nt | ? | 0% | ?
O=[N+]([O-])c1ccc(C2Nc3cccc4cccc(c34)N2)cc1 | 14µM* | 7% | 16 | 13µM*[quencher] | 7% | ?
O=c1c(C(c2ccc(Cl)cc2)c2c(O)nc3n(c2=O)CCCS3)c(O)nc2n1CCCS2 | 11µM* | 3% | nt | -28% | -1% | ?
CCN(CCO)c1ccc(NC(=S)Nc2cccc(S(=O)(=O)N(C)C)c2)cc1 | 14µM* | ? | nt | ? | -13% | ?
O=C(Nc1ccccc1C(=O)NCc1ccco1)c1ccccc1 | -15% | -2% | ? | -18% | -1% | -16%
Cc1[nH]nc(N)c1-c1ccc(Cl)cc1 | -1% | -2% | nt | -4% | -2% | 0%
O=[N+]([O-])c1ccccc1S(=O)(=O)NC1CCCC1 | -5% | 4% | nt | -9% | -1% | 3%
Cc1ccc(-n2nccc2-c2nn(-c3cccc(C(F)(F)F)c3)c(=O)n(C)c2=O)cc1 | 6% | 2% | nt | -3% | -1% | -10%
Cc1c(C(=O)Nc2ccc(Cl)cc2)c2ccccn2c1CCc1ccncc1 | ? | -2% | -85* | ? | -4% | -3%
Cc1ccc(-n2c(C)cc(C3N=C(N)Nc4nc5ccccc5n43)c2C)c(C)c1 (stereo not given) | -13% | -7% | 14 | -8% | -6% | 1%
O=S(=O)(Nc1nc2ccccc2nc1Nc1ccc2c(c1)OCCO2)c1cccs1 | 13µM* | 0% | -5 | ? | -19% | 15%
O=c1c2cnn(-c3ccccc3)c2nc(-c2ccco2)n1-c1ccccc1 | -4% | -3% | -20 | -8% | -4% | 3%
CCOc1ccc(NS(=O)(=O)c2ccc3[nH]cc(C(=O)NC4CCCC4)c(=O)c3c2)cc1 | -1% | -5% | nt | ? | 0% | 25µM*
CSc1nnc([C@@H](NC(=O)OC(C)(C)C)C(C)C)o1 | -1% | -1% | -25 | 1% | -6% | -2%
Nc1[nH]n(-c2ccccc2)c(=O)c1N=Nc1ccc2ncsc2c1 | 2.2µM* | 2% | nt | 5µM*[quencher] | -16% | ?
Cc1nnc(SCC(=O)Nc2ccc(Cl)cn2)s1 | -5% | -1% | -119* | -11% | -1% | -5%
Cn1cc(C(=O)N/N=C/C2=C(N3CCOCC3)C(=C\c3ccccc3)/CC2)ccc1=O | ? | -11% | ? | -12% | 2% | 16%
Cc1cc2c(cc1C)CSC(c1c(O)ccc3ccccc13)SC2 | ? | -1% | ? | 7.9µM*[quencher] | 0% | 22µM*
COCCN1C(=O)/C(=C/c2ccc(N3CCCC3)cc2C)SC1=S | 7.1µM* | 3%[53 µM] | nt | -13% | 7%[53 µM] | ?
NCCCCCCCCCCCC(=O)O | nt | 3%[201 µM] | nt | nt | -6%[201 µM] | nt
Cn1nc(C(F)(F)F)c2cc(C(=O)Nc3ccc(F)cc3)sc21 | -2% | -1% | nt | -24% | -4% | -18%
O=C1CN(S(=O)(=O)c2ccc(F)cc2)CC(=O)N1CCc1ccccc1 | -5% | nt | -100* | -15% | nt | 4%
SMILES | Tau fibril ThT | TRb-SRC2 inh | PNC inhibitor | Tau fluor counter | TexasRed fluor | Tau FP inhib
CCOc1cc(NC(=S)Nc2cccc(OC)c2)c(OCC)cc1NC(=O)C(C)C | -21% | -7% | -106* | -24% | -5% | 8%
CC(=O)c1c(N2CCCCC2)nc(=O)n(-c2ccccc2)c1C | -6% | -5% | ? | 3% | -7% | -1%
O=C(CC1SC(=NCC2CCCO2)NC1=O)Nc1cc([N+](=O)[O-])ccc1Cl (stereo not given) | -10% | -9% | nt | -7% | 1% | -1%
CCOC(=O)c1c(-c2ccccc2)oc2ccc(O)c(CN3CCN(C)CC3)c12 | -11% | -3% | -114* | -6% | 0% | 5%
O=C(O)c1cccc(S(=O)(=O)Nc2ccc([N+](=O)[O-])cc2O)c1 | -25% | 3% | nt | -24% | -3% | ?
O=C(Cc1n[nH]c(=O)[nH]c1=O)N/N=C/c1ccccc1O | -9% | 0% | 11 | -7% | 0% | -3%
Cc1cc(C(=O)Cn2nnc3ccccc3c2=O)c(C)n1-c1ccccc1F | -19% | 1% | -87* | ? | -5% | -2%
COc1ccc(-c2coc3cc4oc(=O)cc(-c5ccccc5)c4cc23)cc1F | 5% | 6% | -111* | 1% | 0% | -1%
COc1ccc2ccc3c(c2c1)N=C[C@]1(O3)N(C)c2ccccc2C1(C)C | 20µM* | ? | 100 | ? | ? | ?
O=C(CNS(=O)(=O)c1ccccc1)OCC(=O)c1ccc([N+](=O)[O-])cc1 | 25µM* | -2% | ? | -19% | -1% | ?
CCOC(=O)Cc1csc(NC(=O)C2C3C=CC(C3)C2C(=O)O)n1 (stereo not given) | -8% | -8% | -107* | -5% | -12% | 5%
CC(C)CO/N=C1/C[C@@H](O)[C@@H](O)[C@@H]2[C@@H]3C(=O)N(C[C@@H]4CCCO4)C(=O)[C@H]3CC[C@H]12 | -3%[11.5 µM] | 3%[11.2 µM] | nt | -4%[11.6 µM] | -2%[11.2 µM] | -4%[11.6 µM]
NC(=O)NOCc1ccc(Cl)cc1Cl | -4% | 1% | nt | 2% | -2% | -1%
CCCC(=O)NC(=S)Nc1nc(-c2ccc(OC)cc2)cs1 | 2% | -5% | 46 | -2% | -1% | -8%
COc1ccc(/C=C/C(=O)c2cc3c(cc2N)OCO3)cc1 | 2.8µM* | 3% | nt | 16µM*[quencher] | -6% | -2%
O=C(NCc1ccco1)C(=O)NCC1OCCN1S(=O)(=O)c1ccc(Cl)cc1 (stereo not given) | 1% | 5% | 64 | -8% | -4% | -4%
CC(C)c1nc2sc3c(=O)[nH]cnc3c2c2c1CCC2 | 1% | -15% | -84* | -1% | -1% | -2%
CCc1cccc(OCCn2ccnc2)c1 | -4% | -7% | -90* | -8% | -3% | -6%
Cc1ccc(NC(=O)c2cn(CCC#N)nc2-c2cccs2)c([N+](=O)[O-])c1 | 3% | 12% | -112* | 0% | -1% | 5%
